Reference: PubChem BioAssay (NCATS)
Results filed as inconclusive are left out. Calls of active or inactive are those of the source. Calls come from the whole dose curve; as a rule, active = well fitted curve in the direction sought with a large enough effect; inconclusive = small, poorly fitted or top-dose-only effect, or another doubt; inactive = no such curve, though single readings can be large; an effect the other way counts as inactive or inconclusive.

How the values were obtained:
[1] = molecular target: Cytochrome P450 3A4 (Homo sapiens) (UniProt P08684); assay: qHTS Assay for Inhibitors and Substrates of Cytochrome P450 3A4 (AID 884); note: series mostly up to about 57 µM; nearly all actives have a fitted effect of over 50% in size
Outline: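 20 nM human CYP3A4 with 25 uM Luciferin-PPXE (at KM) in 200 mM KPO4, preincubated 10 min with compound; NADPH regeneration started a 60 min RT reaction. Luciferin detected by luminescence, normalized to 57 uM ketoconazole as full inhibition.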

[2] = MultiTox-Fluor Cytotoxicity Assay - LYMP1-001 - Dead Cells (AID 946);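 note: cells exposed to compound for 16 h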
Outline: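 Seed 2500 LYMP1-001 cells/well, incubate 5 hr at 37 C; add compound, 16 hr at 37 C; add MultiTox-Fluor reagent, 60 min RT; read dead-cell fluorescence Ex/Em=485/520. Normalize to DMSO and 15 uM tetraoctylammonium bromide.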

[3] = MultiTox-Fluor Cytotoxicity Assay - LYMP1-001 - Live Cells (AID 947)
[4] = Cell Viability - LYMP1-002 - Assay at 16 hr (AID 948)
Outline: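 LYMP1-002 human lymphoblastoid cells, 2500/well, were treated with compounds for 16 hr at 37 C in complete medium. Viability was read as intracellular ATP by CellTiter-Glo luminescence, and AC50 was derived from a Hill fit to concentration-response data.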

[5] = MultiTox-Fluor Cytotoxicity Assay - LYMP1-002 - Live Cells (AID 955);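 note: cells exposed to compound for 16 hours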
Outline: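 Cytotoxicity in the human lymphoblastoid line LYMP1-002 is measured as loss of live-cell protease activity after 16 h treatment in complete culture medium. AC50 is derived from Hill-equation fits of qHTS concentration-response data.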

[6] = MultiTox-Fluor Cytotoxicity Assay - LYMP1-002 - Dead Cells (AID 960);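 note: cells exposed to compound for 16 h at 37 °C; nearly all actives have a fitted effect of over 60% in size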
Outline: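 Acute cytotoxicity in a human lymphoblastoid line is scored as rising dead-cell protease signal after 16 hr exposure at 37 C, measured fluorometrically (485/520).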

[7] = MultiTox-Fluor Cytotoxicity Assay - LYMP1-003 - Dead Cells (AID 961);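 note: cells exposed to compound for 16 h at 37 °C; nearly all actives have a fitted effect of over 70% in size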
Outline: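 LYMP1-003 lymphoblastoid, 2500 cells/well, 5 hr settle then 16 hr cpd at 37 C; MultiTox-Fluor reagent 60 min RT; Ex/Em 485/520 dead-cell signal; norm. DMSO = 0%, 15 uM tetraoctylammonium bromide = 100%; Hill AC50.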

[8] = MultiTox-Fluor Cytotoxicity Assay - LYMP1-003 - Live Cells (AID 962);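 note: cells exposed to compound for 16 hours at 37 °C; cytotoxic hits lower the live-cell protease signal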
Outline: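 Cells plated at 2500 per well and incubated 5 hr; compounds added and incubated 16 hr at 37 C; MultiTox-Fluor reagent added for 60 min at room temperature; fluorescence of liberated AFC measured at 405/510 nm.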

[9] = Cell Viability - LYMP1-003 - Assay at 40 hr (AID 964); note: series mostly up to about 92 µM; nearly all actives have a fitted effect of over 60% in size
Outline: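 This qHTS cytotoxicity screen treats human lymphoblastoid cells (LYMP1-003) with compounds for 40 hr and quantifies cellular ATP via luciferase luminescence.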

[10] = Cell Viability - LYMP2-003 (AID 965);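 note: cells exposed to compounds for 24 h before reading; nearly all actives have a fitted effect of over 50% in size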
Outline: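 Human lymphoblastoid LYMP2-003 cells, 2500/well, exposed to compounds for 24 h at 37 C in complete medium. Viability read as intracellular ATP by CellTiter-Glo luminescence; AC50 from Hill-equation fits of qHTS concentration-response data.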

[11] = Cell Viability - LYMP2-004 (AID 966); note: nearly all actives have a fitted effect of over 65% in size
Outline: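 Acute toxicity is scored as a concentration-dependent drop in intracellular ATP, quantified by luciferase luminescence, in human lymphoblastoid cells exposed to compound for 24 hr. AC50 derives from Hill-equation modelling.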

[12] = Cell Viability - LYMP2-005 (AID 967); note: series mostly up to about 92 µM
Outline: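 Human lymphoblastoid LYMP2-005 cells, 2,500 per well in complete medium, rested 5 h at 37C then compound-treated 24 h at 37C. Intracellular ATP read by CellTiter-Glo luminescence after 30 min at room temperature; AC50 from Hill-equation fits of concentration-response data.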

[13] = Cell Viability - LYMP2-009 (AID 968); note: series mostly up to about 92 µM; nearly all actives have a fitted effect of over 55% in size
[14] = Cell Viability - LYMP2-011 (AID 969); note: nearly all actives have a fitted effect of over 60% in size
Outline: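 Acute toxicity is scored as a concentration-dependent drop in intracellular ATP of a human lymphoblastoid line after 24 hr treatment. Values are AC50s modeled with the Hill equation.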

[15] = Cell Viability - LYMP2-013 (AID 970); note: series mostly up to about 92 µM; nearly all actives have a fitted effect of over 55% in size
Outline: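 Acute toxicity was measured in human lymphoblastoid cells (2500/well) exposed to compound titrations for 24 hr, with ATP luminescence (CellTiter-Glo) as read-out and AC50 fitted by Hill equation.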

[16] = Cell Viability - LYMP2-015 (AID 971); note: nearly all actives have a fitted effect of over 55% in size
Outline: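 Acute toxicity was scored as a concentration-dependent drop in intracellular ATP in lymphoblastoid cells after 24 hr compound exposure in complete medium. Detection used CellTiter-Glo luciferase luminescence.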

[17] = Cell Viability - LYMP2-017 (AID 972); note: series mostly up to about 92 µM; nearly all actives have a fitted effect of over 55% in size
Outline: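 Steps: plate 2500 lymphoblastoid cells per well; incubate 5 hr at 37 C; add compound across a concentration series and incubate 24 hr at 37 C; add CellTiter-Glo and read luminescence after 30 min at room temperature; fit Hill curves for AC50.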

[18] = Cell Viability - LYMP2-019 (AID 973); note: nearly all actives have a fitted effect of over 55% in size
Outline: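 Cells plated at 2500/well and allowed 5 hr at 37 C before compound addition. After 24 hr incubation, CellTiter-Glo reagent was added, plates sat 30 min at room temperature, and luminescence was recorded.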

[19] = Cell Viability - LYMP2-021 (AID 974)
Outline: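 Concentration-response cytotoxicity in a human lymphoblastoid line: 24 hr treatment at 37 C in complete culture medium, tetraoctylammonium bromide as positive control, luminescent ATP quantitation as viability measure.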

[20] = Cell Viability - LYMP2-023 (AID 975)
Outline: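 Concentration-dependent drop in intracellular ATP measures acute cytotoxicity in a human lymphoblastoid line treated for 24 hours in complete culture medium. AC50 values are taken from Hill-equation fits of qHTS data.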

[21] = Cell Viability - LYMP2-025 (AID 976); note: series mostly up to about 92 µM
Outline: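 In qHTS format, LYMP2-025 lymphoblastoid cells in complete culture medium received compound for 24 hr; ATP-based CellTiter-Glo signal gave viability, with AC50 derived by Hill equation.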

[22] = Cell Viability - LYMP2-002 (AID 977);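 note: series mostly up to about 92 µM; compound exposure lasted 24 h at 37 °C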
Outline: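 Cytotoxicity is scored as concentration-dependent loss of cellular ATP in a human lymphoblastoid line after 24 hr compound treatment at 37 C. AC50 is obtained by modelling concentration-response data with the Hill equation.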

[23] = Cell Viability - LYMP2-006 (AID 978); note: series mostly up to about 92 µM; nearly all actives have a fitted effect of over 60% in size
Outline: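 Human lymphoblastoid cells (LYMP2-006), 2500/well in complete medium, were treated with compound for 24 hr at 37 C. Cellular ATP was read by CellTiter-Glo luminescence after 30 min, and AC50 values came from Hill-equation fits of concentration-response data.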

[24] = Cell Viability - LYMP2-007 (AID 979)
Outline: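 Acute toxicity is scored as a concentration-dependent fall in intracellular ATP in human lymphoblastoid cells treated 24 hr at 37 C, measured by luciferase luminescence; Hill-equation modelling yields AC50.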

Measured: Potency

Chain of Cytochrome P450 3A4 (Homo sapiens) (P08684 whole entry, looked up): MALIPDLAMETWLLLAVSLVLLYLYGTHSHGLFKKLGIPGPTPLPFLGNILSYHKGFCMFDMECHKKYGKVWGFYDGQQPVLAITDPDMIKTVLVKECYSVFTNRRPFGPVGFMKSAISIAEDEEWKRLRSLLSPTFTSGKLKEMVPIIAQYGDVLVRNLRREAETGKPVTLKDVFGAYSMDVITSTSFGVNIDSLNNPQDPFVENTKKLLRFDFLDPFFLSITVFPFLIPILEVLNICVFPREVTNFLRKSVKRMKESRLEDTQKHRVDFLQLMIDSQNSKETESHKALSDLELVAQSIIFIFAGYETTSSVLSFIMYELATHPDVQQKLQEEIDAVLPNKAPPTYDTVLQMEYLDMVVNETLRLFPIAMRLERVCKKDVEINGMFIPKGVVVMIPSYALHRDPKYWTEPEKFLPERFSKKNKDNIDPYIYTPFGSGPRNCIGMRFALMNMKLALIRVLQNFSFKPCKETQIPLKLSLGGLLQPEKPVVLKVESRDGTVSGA

CCCOC(=O)c1ccccc1C(=O)OCCC
inactive: [1] | [2] | [3] | [4] | [5] | [6] | [7] | [8] | [9] | [10] | [11] | [12] | [13] | [14] | [15] | [16] | [17] | [18] | [19] | [20] | [21] | [22] | [23] | [24]
